# Screening data as filed in PubChem.
# MEP2 TOR yeast: modulators of TOR pathway MEP2-GFP in S. cerevisiae | S. cerevisiae MEP2-GFP strain, flow cytometry GFP, 3 h; 100% = DMSO control level | GFP response vs DMSO, % at 10 µM | actives 0.51% (n = 330,000);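 active means GFP response versus DMSO above a set limit, roughly screen mean plus 3 SD, cut at about 180% in these data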;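 further: median GFP fluorescence of the barcode-gated MEP2-GFP cells per well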
# CIT2 TOR yeast: modulators of TOR pathway CIT2-GFP in S. cerevisiae; S. cerevisiae CIT2-GFP strain, flow cytometry, 3 h; 100 means same as DMSO wells; GFP response vs DMSO, % at 10 µM; actives 0.065% (n = 320,000); AID 2029;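 active means GFP response relative to DMSO above a set limit, near the screen mean plus 3 SD, cut at about 150% in these data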;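 further: ratio of well median GFP fluorescence to mean of DMSO wells on the plate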
# LAP4 TOR yeast: yeast TOR pathway LAP4-GFP modulation; S. cerevisiae LAP4-GFP multiplex, flow cytometry GFP, 3 h; median GFP as percent of DMSO wells; GFP response vs DMSO, % at 10 µM; actives 0.34% (n = 320,000);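 active means GFP response vs DMSO above a set limit, about the screen mean plus 3 SD, cut at about 150% in these data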
# AGP1 TOR yeast: alters AGP1-GFP fluorescence in TOR pathway yeast screen | GFP response vs DMSO, % at 10 µM | actives 0.02% (n = 320,000) | S. cerevisiae AGP1-GFP multiplex flow cytometry, 3 h; GFP as percent of DMSO wells;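 active means GFP response relative to DMSO above a set limit, near screen average plus 3 SD, cut at about 150% in these data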;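 further: median GFP channel fluorescence of the gated AGP1 strain per well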
# Efflux pump inh: blocks antifungal efflux pumps in multiplex yeast assay | S. cerevisiae Candida pump triplex, Nile Red efflux | inhibition, % at 10 µM | actives 0.44% (n = 330,000);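 active means plate passing quality check with inhibition over a set limit, or well fluorescence over plate mean plus 4 SD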;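 further: Nile Red retained in pooled yeast measured as flow cytometry median fluorescence; 0% = buffer negative control and 100% = Enniatin B positive control; higher means more Nile Red kept so more efflux inhibition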
# RPL19A TOR yeast: alters RPL19A-GFP fluorescence in TOR pathway yeast screen | S. cerevisiae RPL19A-GFP strain, flow cytometry, 3 h; stronger effect = lower value | AID 2025 | actives 0.3% (n = 330,000) | percent response vs DMSO, % at 10 µM;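 active means percent response vs DMSO below 50%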;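 further: median channel GFP fluorescence of the barcoded RPL19A-GFP strain; ratio of sample median GFP to plate DMSO average so 100% = DMSO; lower means less RPL19A-GFP as with rapamycin TOR inhibition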
# Yeast cmpd fluor: flagged as fluorescent in efflux inhibitor counter-screen; actives 4% (n = 1,700); fluorescence ratio to DMSO, % at 10 µM; AID 588517; S. cerevisiae AD/pABC3, compound fluorescence, flow cytometry; shares compounds with Efflux pump inh;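 active means fluorescence ratio to DMSO above its plate's cutoff, the plate mean ratio plus 5 SD, cut at about 210% in these data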;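 further: unstained yeast with no Nile Red so the signal is compound autofluorescence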
# CaMdr1 efflux inh: blocks the Candida albicans Mdr1 efflux pump in yeast; shares compounds with Efflux pump inh; S. cerevisiae AD/CaMDR1, Nile Red efflux, flow cytometry; inhibition, % at 10 µM; actives 1% (n = 1,700); in the data active means inhibition above about 26%;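 further: 0% = DMSO vehicle and 100% = reference inhibitor; higher means more Nile Red retained so more efflux inhibition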
# Cdr2 pump inh: Candida Cdr2 efflux pump inhibition; shares compounds with Efflux pump inh; S. cerevisiae AD/CaCDR2, Nile Red retention, flow cytometry; Nile Red retention ratio vs DMSO, % at 10 µM; actives 4% (n = 1,700); AID 588520; in the data active means Nile Red retention ratio vs DMSO above about 190%;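 further: higher ratio means more blocking of Cdr2 efflux of the dye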
# Cdr1 pump inh: Candida Cdr1 efflux pump inhibition; inhibition, % at 10 µM; actives 1% (n = 1,700); shares compounds with Efflux pump inh; S. cerevisiae AD/CaCDR1, Nile Red efflux, flow cytometry;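 active means inhibition above the screen-wide mean plus twice its standard deviation, cut at about 32% in these data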
# * = called active by the depositor; i = inactive; x = no result given; + = active, no number; [ ] = dose if it differs, or a comment. Compounds with a hit are over-represented: about 1.3% of the library has one in this group of screens.
SMILES,MEP2 TOR yeast,CIT2 TOR yeast,LAP4 TOR yeast,AGP1 TOR yeast,Efflux pump inh,RPL19A TOR yeast,Yeast cmpd fluor,CaMdr1 efflux inh,Cdr2 pump inh,Cdr1 pump inh
CCOC(=O)C1CCCN(S(=O)(=O)Cc2ccc(Cl)cc2)C1 (stereo not given),108,100,94,103,0,107,x,x,x,x
CS(=O)c1ccccc1COC(=O)Nc1ccccc1 (stereo not given),99,97,96,106,0,99,x,x,x,x
O=C(O)c1cccc(Nc2ccncc2[N+](=O)[O-])c1,106,105,87,106,1.2*,107,95,0,112,0
COc1cccc(OC)c1NC(=O)Cn1nc(C)c2ccccc2c1=O,107,97,93,94,0,100,x,x,x,x
COc1cccc(C(=O)NC2CC(C)(C)Cc3c2cnn3-c2cccc(F)c2)c1OC (stereo not given),111,95,105,101,0,98,107,0,106,0
COc1ccc(NS(=O)(=O)c2ccc(C)c(C(=O)N3CCC3)c2)cc1,93,89,94,101,0,94,x,x,x,x
O=c1cc(-c2ccccc2)nc(SCc2ccccc2F)[nH]1,95,96,111,101,0,90,x,x,x,x
COc1cc(/C=C(\C#N)C(=O)c2c[nH]c3ccccc23)cc(OC)c1O,97,114,105,106,0.9*,100,126,0,106,0
Cc1cnc(C(=O)NC2CC(C)(C)Cc3c2cnn3-c2ccccc2)cn1 (stereo not given),89,91,89,93,1,93,98,0,107,0
CC(C)C(=O)N1CCC2(CC1)Oc1ccc(F)cc1C(=O)C21CC(c2ccc(Cl)cc2)=NO1 (stereo not given),94,85,99,96,36*,97,99,2,114,0
O=C(CN1CCN(S(=O)(=O)c2ccccc2F)CC1)Nc1ccccc1C(=O)c1ccccc1,93,95,92,105,0.5*,101,111,0,98,0
O=C(NCc1ccccc1F)C1CCN(S(=O)(=O)c2ccccc2)CC1,102,90,94,93,0,96,x,x,x,x
COc1ccccc1CN(C)C(=O)COC(=O)c1c(C)noc1C,97,105,95,97,0,97,x,x,x,x
C=CCn1cc(/C=C/c2cc[n+](C)cc2)c2ccccc21,117,108,107,99,1,98,289*,0,114,0
COc1cc2c(cc1OC)CN(c1nc(CN3CCOCC3)nc3sc4c(c13)CCC(C)C4)CC2 (stereo not given),103,99,106,97,98*,105,100,6,112,82*
Cc1ccc(C(=O)N2CCC3(CC2)Oc2ccc(Cl)cc2C(=O)C32CC(c3ccccc3)=NO2)s1 (stereo not given),100,104,95,100,0,98,94,0,91,0
Cn1c(Cc2cccs2)nnc1SCC(=O)Nc1ccccc1F,106,110,105,103,0,100,x,x,x,x
COc1ccc(CNCCC(c2ccc(F)cc2)c2ccc(OC)cc2)cc1 (stereo not given),88,101,91,97,10*,97,96,0,109,0
O=C(Nc1cccc(NC(=S)NC(=O)c2cccs2)c1)c1ccccc1,97,106,84,95,8.0*,99,91,0,100,0
COCCCOc1ccnc(CS(=O)c2nc3ccccc3[nH]2)c1C (stereo not given),95,73,117,78,0,101,x,x,x,x
CC(C)CCOc1ccc(C(=O)N2CCN(c3ncccn3)CC2)cc1,98,99,93,90,3.5*,100,106,0,102,0
O=C1OC(CO)CN1Cc1ccccc1 (stereo not given),99,101,93,97,0,103,x,x,x,x
CC(C)CN(C(=O)CCNC(=O)c1ccccc1Cl)C1CCS(=O)(=O)C1 (stereo not given),104,98,110,107,0,96,x,x,x,x
O=C(NNC(=O)c1sccc1-n1cccc1)c1ccccc1,98,111,96,97,0,98,x,x,x,x
Cc1ccc(C(=O)OCC(=O)NCCN2C(=O)CSC2=O)cc1,98,96,84,97,0,102,101,0,102,0
SMILES,MEP2 TOR yeast,CIT2 TOR yeast,LAP4 TOR yeast,AGP1 TOR yeast,Efflux pump inh,RPL19A TOR yeast,Yeast cmpd fluor,CaMdr1 efflux inh,Cdr2 pump inh,Cdr1 pump inh
COc1cc(/C=C/c2nc3ccccc3s2)cc(OC)c1O,108,91,112,88,0.8*,93,81,0,85,0
Cc1ccc(C(=O)N2CCN(c3ccc(NC(=O)CSc4ccc(Cl)cc4)cc3)CC2)cc1,104,108,95,99,8.0*,104,105,0,110,0
COc1ccccc1OCCNC(=O)CCS(=O)(=O)c1ccccc1,97,92,101,95,0,98,x,x,x,x
COC(=O)c1c(NC(=O)c2ccn(C)n2)sc2c1CCC2,92,92,92,92,0,104,102,0,106,0
Cc1cc(C)c2nc(NC(=O)c3ccc([N+](=O)[O-])o3)sc2c1,97,93,81,88,0,100,x,x,x,x
O=C(NC(=Nc1nc2ccccc2o1)NC(=O)c1ccccc1)c1ccccc1,106,100,91,94,1.2*,103,102,0,127,1
CSCCC(NC(=O)c1ccccc1Cl)C(=O)N1CCN(C(c2ccccc2)c2ccccc2)CC1 (stereo not given),96,89,79,86,0.5*,101,96,0,109,0
COc1ccccc1NC(=O)C1CCN(S(=O)(=O)c2cccs2)CC1,+[may fluoresce green],+[may fluoresce green],+[may fluoresce green],+[may fluoresce green],172*,i,111,1,108,0
O=C(COC(=O)c1ccc(Br)cc1)NCCN1C(=O)CSC1=O,106,93,99,102,0,103,112,0,99,0
COc1ccccc1CN1CC(C(=O)N(C)Cc2ccncc2C)CCC1=O (stereo not given),95,99,107,99,0,99,x,x,x,x
Cc1ccccc1OCCNc1cc(N2CCN(CCO)CC2)ccc1[N+](=O)[O-],93,100,95,100,19*,97,107,0,95,0
CCc1cc2c(=O)n(Cc3ccccc3)c(SC3CCOC3=O)nc2s1 (stereo not given),105,106,98,102,0.9*,101,98,0,112,0
